We go through five compounds from PubChem BioAssay.

The subject of assay [1] is Wnt5a (protein binding on small-molecule microarray). The assay is described as follows: small molecules binding Wnt5a protein – biophysical, small-molecule microarray, 635/667 nm fluorescence, primary screen (AID 1142).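 Note: fluorescence read at 667 nm with signal to noise per printed feature.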 To be noted: 635 nm fluorescence, higher = more signal.
A short description of assay [2]: ATP-based viability of Huh7 replicon cells – cell-based, CellTiter-Glo luminescence, basal, 48 h, cytotoxicity control for HCV replication inhibitor project, primary screen (AID 1143).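 Note: Huh7 hepatoma cells carrying a hepatitis C replication reporter with no stimulus; test concentration not given here.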 To be noted: higher = more signal, called active from +8 up or from −8 down. Background: Replicon systems follow genome replication, usually without infectious particles.
Assay [3] in a line: Pseudomonas biofilm growth suppression – PAO1 strain, BacTiter-Glo luminescence, LB-PBS, primary screen (AID 1144). The note with it: P. aeruginosa PAO1 biofilm, 12 h, higher = more signal.
Assay [4] in a line: basal CRE-LacZ reporter activity in PC12 – cell-based, unstimulated, primary screen (AID 1145). The note with it: no forskolin, luminescence, 4.5 h, higher = more signal, called active from +8 up or from −8 down.
Assay [5] in a line: forskolin-driven CRE-LacZ activity in PC12 – cell-based, CRE-LacZ reporter, forskolin-stimulated, primary screen (AID 1146).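 Note: PC12 cells with 6xCRE LacZ reporter stimulated by forskolin 10 µM; beta-galactosidase reporter signal reflecting CREB driven transcription.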 The note with it: luminescence, 4.5 h, higher = more signal, called active from +8 up or from −8 down.
Assay [6] has as its target Streptavidin (Streptomyces avidinii) (UniProt P22629). The assay can be described thus: compounds binding control protein streptavidin – biophysical, small-molecule microarray, 635/667 nm fluorescence, artefact control for SMM compound annotation, primary screen (AID 1147).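 Note: signal reflects streptavidin binding to arrayed compounds as a control protein.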 The note with it: higher = more signal.
Assay [7] is described as follows: probe aInhba binding on compound microarray – biochemical, small-molecule microarray, 635/667 nm fluorescence, primary screen (AID 1148).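 Note: score merges 667nm spot fluorescence with signal-to-noise for antibody binding to printed compounds.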 The note with it: higher = more signal.
Assay [8] deals with Torsin-1A (Homo sapiens) (UniProt O14656). The assay can be described thus: TOR1A wild-type binding on microarray – cell lysate, small-molecule microarray, lysate, 635/667 nm, primary screen (AID 1149). To be noted: COS7 hTOR1A-WT lysate, 635 nm fluorescence, higher = more signal.
Torsin-1A (Homo sapiens), sequence (O14656 whole entry, looked up): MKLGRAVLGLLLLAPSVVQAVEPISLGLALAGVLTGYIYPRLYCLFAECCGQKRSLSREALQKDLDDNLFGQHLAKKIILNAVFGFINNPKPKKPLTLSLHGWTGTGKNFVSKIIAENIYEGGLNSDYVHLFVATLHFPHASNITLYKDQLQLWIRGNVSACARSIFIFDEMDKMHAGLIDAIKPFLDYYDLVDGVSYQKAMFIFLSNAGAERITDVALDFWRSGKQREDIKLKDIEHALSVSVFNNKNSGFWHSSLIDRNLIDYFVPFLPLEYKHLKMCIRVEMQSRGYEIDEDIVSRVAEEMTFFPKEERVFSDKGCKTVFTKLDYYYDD
The target is the same in assay [9]. The assay can be described thus: torsin A mutant lysate binding on microarrays – cell lysate, small-molecule microarray, COS7 lysate, 635/667 nm fluorescence, primary screen (AID 1150).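 Note: score pools 667 nm emission and signal to noise measuring lysate protein binding.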 The note with it: COS7 hTOR1A mutant lysate, 635 nm fluorescence, higher = more signal.
In assay [10] the test system is Sonic hedgehog protein (Shh). The assay can be described thus: Sonic hedgehog microarray binding compounds – biochemical, small-molecule microarray, 635/667 nm fluorescence, primary screen (AID 1151).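 Note: Shh protein binding to compounds spotted on small-molecule microarray slides; score combines spot fluorescence intensity with signal-to-noise across triplicate slides.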 To be noted: 635 nm fluorescence, higher = more signal.
Assay [11] is described as follows: optical density shifts of acrAB sulA E. coli – strain DRC41, OD650, 48 h, E. coli filamentation inducer project, primary screen (AID 1152).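 Note: E. coli MC1000 strain DRC41 lacking acrAB efflux pump and sulA.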 To be noted: higher = more signal, called active from +8 up or from −8 down.
Assay [12] is described as follows: probe aLefty1 binding on compound microarray – biochemical, small-molecule microarray, 635/667 nm fluorescence, primary screen (AID 1153).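 Note: score merges spot fluorescence with signal-to-noise ratio from the scanned slide images.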 To be noted: higher = more signal.
Assay [13] is described as follows: plasmodial surface anion channel blockers, osmotic lysis – cell-based, P. falciparum Indochina, OD700, 1 h, primary screen (AID 1154). The note with it: P. falciparum Indochina infected RBC osmotic lysis, higher = more signal, called active from +8 up or from −8 down.
Assay [14] can be described thus: plasmodial surface anion channel blockers, osmotic lysis – cell-based, P. falciparum Indochina, OD700, 2 h, primary screen (AID 1155).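 Note: lysis reports solute entry through the parasite surface anion channel PSAC.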 The note with it: P. falciparum Indochina infected erythrocytes, higher = more signal, called active from +8 up or from −8 down.
The nature of assay [15]: changes in parasitized red cell lysis, either direction – P. falciparum Indochina, OD700, 3 h, PSAC antagonist project, primary screen (AID 1156). The note with it: P. falciparum-infected erythrocytes, osmotic lysis, higher = more signal, called active from +8 up or from −8 down.
A short description of assay [16]: plasmodial surface anion channel blockers, osmotic lysis – cell-based, P. falciparum Indochina, OD700, 18 h, primary screen (AID 1157). To be noted: P. falciparum Indochina infected erythrocytes, osmotic lysis OD700, 18 h; higher = more signal, called active from +8 up or from −8 down.
Assay [17] can be described thus: S6 kinase pathway phospho-S6 level changes – cell-based, A549, cytoblot, luminescence, serum-stimulated, primary screen (AID 1158).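 Note: serum-stimulated A549 lung adenocarcinoma cells; signal is phosphorylated S6 detected by cytoblot immunostaining with HRP secondary.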 To be noted: 5 h, higher = more signal.
In assay [18] the target is NADPH oxidase 2 (Homo sapiens) (UniProt P04839). The assay is described as follows: compounds shifting NOX2 Amplex Red fluorescence – cell-based, HEK293-NOX2, PMA-stimulated, NOX inhibitor project, primary screen (AID 1159). Note: test concentration not given here. To be noted: 45 min, higher = more signal, called active from +8 up or from −8 down.
NADPH oxidase 2 (Homo sapiens), sequence (P04839 whole entry, looked up): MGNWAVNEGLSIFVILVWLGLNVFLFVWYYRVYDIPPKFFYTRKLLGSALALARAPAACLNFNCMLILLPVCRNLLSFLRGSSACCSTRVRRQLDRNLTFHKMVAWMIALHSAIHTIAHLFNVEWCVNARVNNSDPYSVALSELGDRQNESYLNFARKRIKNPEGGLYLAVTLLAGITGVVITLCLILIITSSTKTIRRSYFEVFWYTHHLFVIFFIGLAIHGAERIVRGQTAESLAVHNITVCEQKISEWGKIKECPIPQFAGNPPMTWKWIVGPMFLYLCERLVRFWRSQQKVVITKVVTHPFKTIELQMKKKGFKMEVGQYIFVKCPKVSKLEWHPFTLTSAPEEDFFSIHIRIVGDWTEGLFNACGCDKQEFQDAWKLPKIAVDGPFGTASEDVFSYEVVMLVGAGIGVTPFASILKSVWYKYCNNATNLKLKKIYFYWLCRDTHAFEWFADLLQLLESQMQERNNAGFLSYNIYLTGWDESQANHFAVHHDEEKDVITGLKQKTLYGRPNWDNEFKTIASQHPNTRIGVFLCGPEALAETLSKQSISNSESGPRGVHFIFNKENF
The target in assay [19] is NADPH oxidase 4 (Homo sapiens) (UniProt Q9NPH5). The assay can be described thus: compounds shifting NOX4 Amplex Red fluorescence – cell-based, HEK293-NOX4, tetracycline-induced, NOX inhibitor project, primary screen (AID 1160). The note with it: HEK293-NOX4, Amplex Red H2O2 fluorescence, 45 min; higher = more signal, called active from +8 up or from −8 down.
NADPH oxidase 4 (Homo sapiens), sequence (Q9NPH5 whole entry, looked up): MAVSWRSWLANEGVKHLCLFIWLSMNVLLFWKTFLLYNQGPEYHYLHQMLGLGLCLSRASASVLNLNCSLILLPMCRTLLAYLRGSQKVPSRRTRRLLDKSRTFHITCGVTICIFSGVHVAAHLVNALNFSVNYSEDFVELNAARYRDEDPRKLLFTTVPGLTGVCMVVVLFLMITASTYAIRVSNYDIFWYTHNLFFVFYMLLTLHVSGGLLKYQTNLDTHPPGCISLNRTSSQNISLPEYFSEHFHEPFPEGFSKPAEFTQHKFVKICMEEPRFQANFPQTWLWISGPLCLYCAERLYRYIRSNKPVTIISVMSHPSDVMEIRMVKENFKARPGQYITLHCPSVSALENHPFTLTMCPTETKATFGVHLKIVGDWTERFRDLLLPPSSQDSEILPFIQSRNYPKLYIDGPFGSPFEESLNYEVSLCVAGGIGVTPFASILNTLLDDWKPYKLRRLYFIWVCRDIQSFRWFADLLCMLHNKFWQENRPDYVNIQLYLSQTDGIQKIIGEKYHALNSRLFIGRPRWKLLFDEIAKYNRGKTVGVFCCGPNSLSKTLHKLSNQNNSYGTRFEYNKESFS
Assay [20] deals with NADPH oxidase 5 (Homo sapiens) (UniProt Q96PH1). The assay can be described thus: compounds shifting NOX5 Amplex Red fluorescence – cell-based, HEK293-NOX5, NOX inhibitor project, primary screen (AID 1161). To be noted: HEK293-NOX5, ionomycin, 45 min, higher = more signal.
NADPH oxidase 5 (Homo sapiens), sequence (Q96PH1 whole entry, looked up): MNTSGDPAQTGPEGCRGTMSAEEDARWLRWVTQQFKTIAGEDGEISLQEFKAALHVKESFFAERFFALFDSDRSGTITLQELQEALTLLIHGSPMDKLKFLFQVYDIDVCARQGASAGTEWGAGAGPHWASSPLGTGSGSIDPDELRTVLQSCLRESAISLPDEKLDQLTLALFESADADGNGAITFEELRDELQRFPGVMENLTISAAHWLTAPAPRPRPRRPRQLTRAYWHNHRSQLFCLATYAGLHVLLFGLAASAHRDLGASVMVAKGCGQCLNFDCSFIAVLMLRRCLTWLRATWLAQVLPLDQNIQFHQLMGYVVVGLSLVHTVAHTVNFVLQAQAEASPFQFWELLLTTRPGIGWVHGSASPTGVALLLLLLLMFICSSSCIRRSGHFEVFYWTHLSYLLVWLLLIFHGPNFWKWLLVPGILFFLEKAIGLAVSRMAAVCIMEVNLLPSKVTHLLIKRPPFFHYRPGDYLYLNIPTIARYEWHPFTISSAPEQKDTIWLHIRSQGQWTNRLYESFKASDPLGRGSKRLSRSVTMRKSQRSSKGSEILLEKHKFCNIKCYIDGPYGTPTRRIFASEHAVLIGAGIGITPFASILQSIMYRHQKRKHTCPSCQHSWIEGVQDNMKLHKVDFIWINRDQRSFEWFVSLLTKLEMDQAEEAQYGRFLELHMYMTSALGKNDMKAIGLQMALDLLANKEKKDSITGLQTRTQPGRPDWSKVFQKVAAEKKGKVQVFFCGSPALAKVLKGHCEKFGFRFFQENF

Molecules are shown by their SMILES. The source made the active and inactive calls. Unless noted, the rule behind the calls is not given here.

Streptavidin (Streptomyces avidinii), sequence (P22629 whole entry, looked up): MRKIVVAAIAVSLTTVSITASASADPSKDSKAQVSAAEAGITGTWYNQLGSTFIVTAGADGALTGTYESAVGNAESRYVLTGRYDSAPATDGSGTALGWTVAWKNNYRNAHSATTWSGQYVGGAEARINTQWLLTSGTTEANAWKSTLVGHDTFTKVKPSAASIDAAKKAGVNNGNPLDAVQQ

Turning to `C=C(COC)/C(=C/C[C@H](OC(=O)c1ccncc1)c1cccc(OCCO)c1)c1cnc2ccccc2c1`, the composite z-score in assay [1] was 0.154; in assay [6], 1.7; in assay [7] it was 0.322; in assay [8], 0.839; in [9] it was 0.897; in [10], 2.02. Moreover, in assay [12], the composite z-score was determined as 0.317. For the same compound, the z-score in assay [2] is 0.0839 (inactive); in assay [3], 0.0918 (inactive); in assay [4], 0.769 (inactive); in assay [5], 0.506 (inactive); in assay [11], -0.223 (inactive); in assay [13] it was 9.54 (active). Besides, the z-score in [14] was 0.936 (inactive); in assay [15] it was 0.426 (inactive); in assay [16] it was 0.431 (inactive); in assay [17] it was 0.231; in [18], -0.0605 (inactive); in assay [19], 0.24 (inactive). In addition, the z-score in assay [20] was -0.3.
In the case of `CCC(CC)C(O)C1C=CC2C(=O)N(C)C(=O)C2N1N1CCCCC1` (stereo not given), the composite z-score worked out at 0.323 in assay [1]; 1.51 in [6]; 0.3 in assay [7]; 0.504 in [8]; 0.844 in [9]; 0.959 in assay [10]. In assay [12], this compound came in with a composite z-score of 0.361. Moreover, the z-score in [2] is 0.374 (inactive); in assay [3], -0.328 (inactive); in assay [4], 0.0501 (inactive); in assay [5], 1.06 (inactive); in assay [11] it was -1.65 (inactive); in [13], 1.41 (inactive). The z-score in assay [14] was 0.787 (inactive); in assay [15], 0.156 (inactive); in [16], 0.729 (inactive); in assay [17] it was -1.17; in assay [18] it was -0.893 (inactive); in assay [19], -1.17 (inactive). In addition, the z-score in [20] is -1.35.
For `C[C@]1(C(=O)NCC(F)(F)F)c2ccccc2C(=O)N(Cc2ccc(OC(F)(F)F)cc2)[C@H]1c1ccc(CO)cc1`, the composite z-score is -0.151 in [1]; 0.0803 in assay [6]; -0.128 in assay [7]; -0.906 in assay [8]; 0.7 in [9]; 0.31 in assay [10]. This compound also gave a composite z-score in [12] of -0.284. Further, the z-score in assay [2] is -2.8 (inactive); in assay [3] it was 0.382 (inactive); in assay [4], 0.324 (inactive); in assay [5], 1.3 (inactive); in assay [11] it was -0.831 (inactive); in assay [13] it was 2.58 (inactive). Further, the z-score is 0.295 (inactive) in [14]; 3.67 (inactive) in [15]; 0.451 (inactive) in assay [16]; -0.32 in assay [17]; 1.45 (inactive) in [18]; -0.0975 (inactive) in [19]. Besides, in assay [20], the z-score is -1.45.
For `NCCCC[C@@H]1NC(=O)[C@H]2C[C@@H](C(=O)NCc3ccc(F)cc3)[C@@H](c3cccc(OCCO)c3)N2C1=O`, the composite z-score is 0.334 in [1]; -0.0648 in [6]; 0.122 in [7]; 0.608 in assay [8]; 1.48 in assay [9]; 2.07 in assay [10]. In assay [12], the composite z-score is 0.254. In addition, the z-score in assay [2] was -0.262 (inactive); in assay [3], -0.862 (inactive); in [4] it was 0.0084 (inactive); in assay [5], -0.583 (inactive); in assay [11], -0.405 (inactive); in assay [13], -0.591 (inactive). Further, the z-score in assay [14] is 0.157 (inactive); in assay [15], -0.805 (inactive); in assay [16] it was 0.274 (inactive); in [17], -0.325; in [18] it was 1.88 (inactive); in assay [19], 0.647 (inactive). Besides, the z-score in assay [20] was found to be 0.582.
Turning to `COC(=O)C(CC#Cc1ccc2c(c1)[C@]1(C(=O)N2)[C@H](c2ccc(O)cc2)N2[C@H](c3ccccc3)[C@H](c3ccccc3)OC(=O)[C@H]2[C@@H]1C(=O)N1CCc2cc(OC)c(OC)cc2C1)C(=O)OC`, the composite z-score was 0.294 in assay [1]; 0.455 in assay [6]; -0.101 in [7]; 0.966 in assay [8]; 0.48 in assay [9]; 1.31 in assay [10]. Further, the composite z-score in assay [12] came out at 0.156. Besides, the z-score in assay [2] is -0.26 (inactive); in assay [3], 0.786 (inactive); in assay [4], 0.918 (inactive); in [5], 0.351 (inactive); in [11], -0.958 (inactive); in assay [13], 1.4 (inactive). Also, the z-score in assay [14] is 0.923 (inactive); in assay [15] it was 0.848 (inactive); in assay [16], 0.591 (inactive); in assay [17], -0.747; in assay [18], 2.05 (inactive); in assay [19], 0.706 (inactive). Further, in assay [20], the z-score amounted to 0.218.
